Drawing on PubChem BioAssay (NCI), this text covers growth for 33 compounds.

Compounds without any hit were thinned out: in the full panel of roughly 83,000, 20% have a hit.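 48-hour exposure, single concentration, 96-well plates; percent growth endpoint where 0 means no net growth. Active: below 10.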 A number with no mark means an inactive call. Active and inactive are the calls of the source.

For this assay, the system named is KM12 colon. In words: NCI-60 one-dose screen, 48 h (100 = growth as untreated, 0 = no growth, -100 = all killed). The settings on record: 10 µM unless noted.
Consider `Cn1cc(C2=C(c3cn(C4CCN(Cc5ccccn5)CC4)c4ccccc34)C(=O)NC2=O)c2ccccc21`, for which the growth is 57.2%.
As to `O=C1OCCC1Br` (stereo not drawn), the growth was 108%.
As to `CC(CO)NC1CCCCC1` (stereo not drawn), the growth was 114%.
For `CC[C@H](C)[C@H](NC(=O)C12CC(NC(C)=O)(C1)C2)C(=O)N(C)[C@H](C[C@@H](OC(C)=O)c1nc(C(=O)N[C@@H](Cc2ccccc2)C[C@H](C)C(=O)OC)cs1)C(C)C`, the growth is 12.5%.
Regarding `ClCCN(CCCl)Cc1ccc(Nc2ccnc3cc(Cl)ccc23)cc1`, the growth is 62.9%.
For `O=C(N/N=C\c1ccc(N(CCCl)CCCl)cc1)c1cccc([N+](=O)[O-])c1`, the growth was 93.6%.
As for `O=[N+]([O-])c1c(Br)sc(Br)c1[N+](=O)[O-]`, the growth was 64.1%.
On to `CC12CC(=O)C3(SC#N)C(CCC4=CC(=O)CCC43C)C1CCC2=O` (stereo not drawn), for which the growth is 102%.
With `CCn1c2ccccc2c2cc(C(=O)c3ccc(C)c4ccccc34)ccc21`, the growth was 13.4%.
Under `COc1ccc([As]=[As]c2ccc(OC)c(NCS(=O)(=O)O)c2)cc1NCS(=O)(=O)O` (stereo not drawn) stands 72.9%.
`NC1CC2CCCCC2CC1(O)c1ccccc1` (stereo not drawn): the growth is 99.7%.
Under `N/C(=N/N=C/c1ccncc1)N[N+](=O)[O-]` stands 100%.
For the compound `O=C1CCC2(O)[C@@H]3Cc4ccc(O)c5c4[C@]2(CCN3Cc2ccoc2)C1O5` (stereo partly drawn), the growth was 98.2%.
Take `CCOP(=O)(Nc1ccc2c(c1)/C(=N/NC(N)=S)c1ccccc1-2)OCC`: the growth is 88.9%.
In the case of `COC(=O)CCc1c[nH]c2ccc(N(CCCl)CCCl)cc12`, the growth is 86.6%.
Regarding `COc1cc(C=Nc2cccc(C(=O)O)c2)ccc1N(CCCl)CCCl`, the growth was 57.3%.
On to `C/C(CC(C)(C)N1CC1)=N\NC(=O)Nc1cccc2ccccc12`, for which the growth is 75.9%.
For `CCCCNC(c1ccc(Cl)cc1)C(O)c1ccc(Cl)cc1` (stereo not drawn), the growth is 21.6%.
Consider `O=C(O)CNC(=O)C(Cl)(Cl)Cl`, for which the growth was 101%.
On to `CC1(C)[C@H](O)[C@H](F)C[C@@]2(C)Oc3ccc(C(=O)Nc4ccc5c(c4)NC(=O)C54CCN(CCCCC#N)CC4)cc3C[C@H]12`, for which the growth was 22%.
Take `COC(=O)[C@@H](C)C[C@H](Cc1ccccc1)NC(=O)c1csc([C@@H](C[C@H](C(C)C)N(C)C(=O)[C@@H](NC(=O)[C@H]2CCCCN2C)C(C)C)OC(C)=O)n1`: the growth was 4.46% (active).
For the compound `N#CCCNc1ccccc1`, the growth is 113%.
For the compound `CCCCCC1(CCBr)C(=O)NC(=O)NC1=O`, the growth was 109%.
As to `COC(=O)[C@@H](C)C[C@H](Cc1ccccc1)NC(=O)c1csc([C@@H](C[C@H](C(C)C)N(C)C(=O)[C@@H](NC(=O)[C@H]2CCCCN2C)C(C(F)(F)F)C(F)(F)F)OC(C)=O)n1`, the growth was 7.94% (active).
In the case of `NC(CCl)CCl`, the growth was 99.5%.
Turning to `[Cl][Hg][n]1c(-c2ccco2)nc2ccccc21`, the growth was 97.8%.
Take `Cc1cc(N(CCCl)CCCl)ccc1C=Nc1ccccc1-c1ccccc1`: the growth is 97.3%.
Regarding `CCC1CN1CCCCN1CC1CC` (stereo not drawn), the growth is 106%.
With `COC(=O)[C@@H](C)C[C@H](Cc1ccccc1)NC(=O)c1csc([C@@H](C[C@H](C(C)C)N(C)C(=O)[C@@H](NC(=O)C23CC(NC(C)=O)(C2)C3)C2CC2)OC(C)=O)n1`, the growth is 28%.
For `O=[N+]([O-])CC(O)C(Cl)(Cl)Cl` (stereo not drawn), the growth is 107%.
In the case of `O=[N+]([O-])c1ccc(OP(=O)(CCl)N(CCCl)CCCl)cc1` (stereo not drawn), the growth was 101%.
For `CN(C)CCCOc1ccc2c(c1)c(C(=O)C(=O)NCCO)cn2Cc1ccccc1`, the growth is 104%.
For `O=C(CC1(O)C(=O)Nc2ccc(Cl)cc21)c1ccc(C(=O)NCC2CCC3(CC2)OOC2(CCCCC2)OO3)cc1` (stereo not drawn), the growth is 9.65% (active).
